Source: PubChem BioAssay (NCATS)
Records with an inconclusive call do not appear. Entries that show only a call come without a potency. Activity calls are given as the source filed them. Calls follow the shape of the dose curve; as a rule, active = well fitted cell-killing curve with a large enough effect; inconclusive = small, poorly fitted or top-dose-only effect, or effect the other way; inactive = no such curve, though single readings can be large or run the other way.

Experiment: Quantitative High-Throughput drug screen in 47 multiple myeloma cell lines against the NCATS MIPE library collection: ARD_JJKsccE7 cell viability assay (AID 1918929)
Settings: ARD myeloma cell line viability, CellTiter-Glo, 48 h; series mostly up to 45.8 µM
Description: PI: Beverly A. Mock Ph.D.
Laboratory of Cancer Biology and Genetics,
Center for Cancer Research, National Cancer Institute,
National Institute of Health, Bethesda, Maryland
Drug resistance and disease progression are common in multiple myeloma (MM) patients, underscoring the need for new therapeutic combinations. […] We hypothesized that effective combinations would reduce MYC expression and enhance p16 activity. […] These preclinical data identify potentially useful drug combinations for evaluation in drug-resistant MM and reveal potential mechanisms of combined drug sensitivity.
Described herein is the primary MIPE qHTS used to cherrypick compounds. Validated compounds were then further tested for potential synergistic activiy.
[1] Peat TJ, Gaikwad SM, Dubois W, Gyabaah-Kessie N, Zhang S, Gorjifard S, Phyo Z, Andres M, Hughitt VK, Simpson RM, Miller MA, Girvin AT, Taylor A, Williams D, D'Antonio N, Zhang Y, Rajagopalan A, Flietner E, Wilson K, Zhang X, Shinn P, Klumpp-Thomas C, McKnight C, Itkin Z, Chen L, Kazandijian D, Zhang J, Michalowski AM, Simmons JK, Keats J, Thomas CJ, Mock BA. Drug combinations identified by high-throughput screening promote cell cycle transition and upregulate Smad pathways in myeloma. Cancer Lett. 2023 Aug 1;568:216284. doi: 10.1016/j.canlet.2023.216284. Epub 2023 Jun 24. PMID: 37356470; PMCID: PMC10408729.
SEQUENCE No. (e.g., 1, 2, 3, etc.); […] (e.g., Cells, Incubation, Reagent, etc.); VALUE and DESCRIPTION.
1; Cells; 5 uL; white, solid bottom 1536-well Greiner assay plate.
2; Compounds; 23 nL; Kalypsis pin tool (Wako USA) equipped with a 1536-well pin head to transfer to the assay plates.
3; Incubation; 48 hours; 37C incubation.
4; Reagent;5uL; CellTiter Glo (Promega).
5; Detector; 425V; Luminescence; Viewlux PerkinElmer.
NOTES (numbers refer to Sequence numbers above)
1. The cell-based screening methods employed in this study were like those previously published. Briefly, the corresponding myeloma cell lines were screened in 1,536-well plates with 500 cells, 5-uL per well for inhibition of cell viability (assessed by measuring ATP levels with CellTiterGlo).
2. NCATS MIPE 4.0 library of approved and investigational drugs were added using the Kalypsis pin tool. Wells treated with DMSO only for 100% viability and media only wells for 0% viability were used as controls.
3. The assay plates were covered and incubated for 48 hours in a 37C, 5% CO2 incubator with controlled humidity.
4. After 48 hours, CellTilter-GloTM luminescent substrate mix (Promega) reagent was added to the assay plate and plates we incubated for 5 min at room temperature.
5. Signal was measured as median relative luminescence units on a ViewLux (PerkinElmer) multiplate reader.
[1] Heske CM, Davis MI, Baumgart JT, Wilson K, Gormally MV, Chen L, Zhang X, Ceribelli M, Duveau DY, Guha R, Ferrer M, Arnaldez FI, Ji J, Tran HL, Zhang Y, Mendoza A, Helman LJ, Thomas CJ. Matrix Screen Identifies Synergistic Combination of PARP Inhibitors and Nicotinamide Phosphoribosyltransferase (NAMPT) Inhibitors in Ewing Sarcoma. Clin Cancer Res. 2017 Dec 1;23(23):7301-7311. doi: 10.1158/1078-0432.CCR-17-1121. Epub 2017 Sep 12. PMID: 28899971; PMCID: PMC6636827.
Potency is read from the fitted curve at half-maximal effect.

Structure (SMILES) | Potency
CC(C)C[C@H](NC(=O)[C@H](CCc1ccccc1)NC(=O)CN1CCOCC1)C(=O)N[C@@H](Cc1ccccc1)C(=O)N[C@@H](CC(C)C)C(=O)[C@@]1(C)CO1 | 0.001 µM (active)
CCn1cc(C(=O)O)c(=O)c2cc(F)c(N3CCN(C)CC3)cc21 | 0.0132 µM (active)
NS(=O)(=O)c1cc2c(cc1Cl)NC(C(Cl)Cl)NS2(=O)=O (stereo not given) | inactive
CO[C@@]12[C@H](COC(N)=O)C3=C(C(=O)C(C)=C(N)C3=O)N1C[C@@H]1N[C@@H]12 | inactive
Cc1ccc(S(=O)(=O)N[C@@H](Cc2ccccc2)C(=O)CCl)cc1 | 16.6 µM (active)
CNC1CCCN(c2c(F)cc3c(=O)c(C(=O)O)cn(C4CC4)c3c2OC)C1 (stereo not given) | inactive
COc1ccccc1OCC(O)COC(N)=O (stereo not given) | inactive
CCCc1nc(C)c2c(=O)[nH]c(-c3cc(S(=O)(=O)N4CCN(CC)CC4)ccc3OCC)nn12 | 6.62 µM (active)
O=C(N[C@H](CO)[C@H](O)c1ccc([N+](=O)[O-])cc1)C(Cl)Cl | inactive
CC(C)NCC(O)c1ccc(NS(C)(=O)=O)cc1 (stereo not given) | inactive
CCC(C)(C)c1ccc(CC(C)CN2C[C@@H](C)O[C@@H](C)C2)cc1 (stereo not given in full) | inactive
CNS(=O)(=O)CCc1ccc2[nH]cc(C3CCN(C)CC3)c2c1 | 10.5 µM (active)
CN1CCN(c2c(F)cc3c(=O)c(C(=O)O)cn(CCF)c3c2F)CC1 | inactive
COc1ncnc(NS(=O)(=O)c2ccc(N)cc2)c1OC | inactive
N[C@@H](Cc1ccc(O)c(O)c1)C(=O)O | inactive
Nc1nc(=S)c2[nH]cnc2[nH]1 | inactive
COc1c(N2CCNC(C)C2)c(F)cc2c(=O)c(C(=O)O)cn(C3CC3)c12 (stereo not given) | inactive
CCOC(=O)c1ccc(C#Cc2ccc3c(c2)C(C)(C)CCS3)nc1 | inactive
CCc1c2c(nc3ccc(OC(=O)N4CCC(N5CCCCC5)CC4)cc13)-c1cc3c(c(=O)n1C2)COC(=O)[C@]3(O)CC | 0.0105 µM (active)
COc1cc(NCc2ccc3nc(N)nc(N)c3c2C)cc(OC)c1OC | 1.05 µM (active)

Structure (SMILES) | Potency
COc1cc2ncnc(Nc3cccc(Cl)c3)c2cc1OC | 23.5 µM (active)
CCC(=O)O[C@]1(C(=O)SCF)[C@H](C)C[C@H]2[C@@H]3C[C@H](F)C4=CC(=O)C=C[C@]4(C)[C@@]3(F)[C@@H](O)C[C@@]21C | inactive
CCn1cc(C(=O)O)c(=O)c2cc(F)c(N3CCNCC3)cc21 | inactive
C#CCN[C@@H]1CCc2ccccc21 | inactive
CC(=O)CC(c1ccccc1)c1c(O)c2ccccc2oc1=O (stereo not given) | inactive
Cc1onc(-c2ccccc2Cl)c1C(=O)N[C@@H]1C(=O)N2[C@@H]1SC(C)(C)[C@@H]2C(=O)O | inactive
COc1ccc(-c2ccc3cc(C(=O)O)ccc3c2)cc1C12CC3CC(CC(C3)C1)C2 | inactive
O=C(NCC1CN(c2ccc(N3CCOCC3=O)cc2)C(=O)O1)c1ccc(Cl)s1 (stereo not given) | 23.5 µM (active)
NC(=O)N1c2ccccc2CC(=O)c2ccccc21 | inactive
CCN[C@H]1C[C@H](C)S(=O)(=O)c2sc(S(N)(=O)=O)cc21 | inactive
CCOC(=O)[C@H](CCc1ccccc1)N[C@H]1CS[C@H](c2cccs2)CN(CC(=O)O)C1=O | 1.66 µM (active)
NCCCC(O)(P(=O)(O)O)P(=O)(O)O | inactive
O=c1oc2c(O)c(O)cc3c(=O)oc4c(O)c(O)cc1c4c23 | inactive
Nc1[nH]c(=O)ncc1F | inactive
CC(C)(C)NC(=O)[C@H]1CC[C@H]2[C@@H]3CC[C@H]4NC(=O)C=C[C@]4(C)[C@H]3CC[C@]12C | 20.9 µM (active)
CNCC[C@H](Oc1cccc2ccccc12)c1cccs1 | 23.5 µM (active)
Nc1nc(N)c2nc(CNc3ccc(C(=O)NC(CCC(=O)O)C(=O)O)cc3)cnc2n1 (stereo not given) | 0.0118 µM (active)
CNC(=O)c1cc(Oc2ccc(NC(=O)Nc3ccc(Cl)c(C(F)(F)F)c3)cc2)ccn1 | 2.64 µM (active)
COc1ccc(C(=O)CC(=O)c2ccc(C(C)(C)C)cc2)cc1 | 18.7 µM (active)
CC(C)(C)C(=O)OCOP(=O)(COCCn1cnc2c(N)ncnc21)OCOC(=O)C(C)(C)C | 5.9 µM (active)
